Results filed as inconclusive are left out. Active and inactive are the calls of the source. The call rests on the fitted dose curve; in most records, active means well fitted curve in the direction sought with a large enough effect; inconclusive means small, poorly fitted or top-dose-only effect, or another doubt; inactive means no such curve, though single readings can be large; an effect the other way counts as inactive or inconclusive.
What was measured:
[1] = qHTS of pediatric cancer cell lines to identify multiple opportunities for drug repurposing: Confirmatory screen for TC32 cells (AID 1347118);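 further: cells exposed to compound for 48 h before the read; nearly all actives have a fitted effect of over 65% in size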
In short: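 TC32 cells, 500-1,000/well in growth medium, compound-treated 48 h at 37 °C; viability from CellTiter-Glo luminescence. Primary screen: MIPE 11-point (0.78 nM–46 µM final), NPC 8-point (0.59 nM–46 µM final); confirmatory at 11-point dilutions.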

[2] = qHTS of pediatric cancer cell lines to identify multiple opportunities for drug repurposing: Confirmatory screen for MG 63 (6-TG R) cells (AID 1347119); further: nearly all actives have a fitted effect of over 55% in size
In short: (§1)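 Cells (500-1,000/well) rested 5 h, then received compounds for 48 h; metabolically active cells were measured by CellTiter-Glo luminescence. Final concentrations spanned up to 46 µM (MIPE, 11-point) or 0.59 nM-46 µM (NPC, 8-point) in primary screens, 11-point in follow-ups.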

[3] = qHTS of pediatric cancer cell lines to identify multiple opportunities for drug repurposing: Confirmatory screen for control Hh wild type fibroblast cells (AID 1347121); further: nearly all actives have a fitted effect of over 70% in size
In short: as §1

[4] = qHTS of pediatric cancer cell lines to identify multiple opportunities for drug repurposing: Confirmatory screen for Rh30 cells (AID 1347126); further: nearly all actives have a fitted effect of over 55% in size
In short: as §1

[5] = qHTS of pediatric cancer cell lines to identify multiple opportunities for drug repurposing: Confirmatory screen for Saos-2 cells (AID 1347127); further: nearly all actives have a fitted effect of over 60% in size
In short: as §1

[6] = qHTS of pediatric cancer cell lines to identify multiple opportunities for drug repurposing: Confirmatory screen for OHS-50 cells (AID 1347128);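 further: compound exposure lasted 48 h at 37 degrees C; nearly all actives have a fitted effect of over 55% in size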
In short: as §1

[7] = qHTS of pediatric cancer cell lines to identify multiple opportunities for drug repurposing: Confirmatory screen for SK-N-SH cells (AID 1347129);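 further: cells exposed to compound for 48 h before viability read; nearly all actives have a fitted effect of over 60% in size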
In short: as §1

[8] = qHTS of pediatric cancer cell lines to identify multiple opportunities for drug repurposing: Confirmatory screen for U-2 OS cells (AID 1347122); further: nearly all actives have a fitted effect of over 65% in size
In short: as §1

[9] = qHTS of pediatric cancer cell lines to identify multiple opportunities for drug repurposing: Confirmatory screen for RD cells (AID 1347124);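 further: cells exposed to compound for 48 h before viability readout; nearly all actives have a fitted effect of over 65% in size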
In short: as §1

[10] = target: N-terminal Xaa-Pro-Lys N-methyltransferase 1 (Homo sapiens) (UniProt Q9BV86); assay: qHTS Assay for Inhibitors of N-terminal methyltransferase 1 (NTMT1): LOPAC validation of the NTMT1 SAHH-coupled ThioGlo3 Assay (AID 1347143);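 further: SAH from peptide methylation measured as thiol fluorescence via SAHH coupling and ThioGlo3; nearly all actives have a fitted effect of over 70% in size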
Chain of N-terminal Xaa-Pro-Lys N-methyltransferase 1 (Homo sapiens) (Q9BV86 whole entry, looked up): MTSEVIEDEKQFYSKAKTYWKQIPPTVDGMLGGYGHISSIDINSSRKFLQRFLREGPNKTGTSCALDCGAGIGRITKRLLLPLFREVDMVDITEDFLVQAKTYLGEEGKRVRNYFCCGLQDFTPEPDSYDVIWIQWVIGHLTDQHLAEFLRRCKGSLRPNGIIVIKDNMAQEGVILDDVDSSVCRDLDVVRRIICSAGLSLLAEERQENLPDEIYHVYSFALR
In short: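 Inhibition of NTMT1 methylation of peptide SPKRIA is followed by converting SAH with SAHH and labelling the released thiol with ThioGlo3. Plates are read at 340/450nm before and 30 min after reagent addition, both at room temperature.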

Measured: Potency
Potency means the concentration at half of the fitted maximal effect.

CCC1(c2cnc[nH]2)Cc2ccccc2C1
active: [1] 4.14 µM | [2] 14.7 µM | [4] 10.4 µM | [5] 9.27 µM
inactive: [3] | [6] | [7]

CCC(=O)O[C@]1(C(=O)COC)[C@@H](C)C[C@H]2[C@@H]3CCC4=CC(=O)C=C[C@]4(C)C3(F)[C@@H](O)C[C@@]21C (stereo partly drawn)
active: [2] 26.1 µM
not listed: [5] | [10]
inactive: all other assays above

COc1cc(/C=C/C(N)=O)cc(OC)c1OC
inactive: [1] | [3] | [8] | [6] | [7]

CCc1cc2cc(OC)c(OC)cc2c(Cc2ccccc2)n1
not listed: [2] | [6] | [10]
inactive: all other assays above

CCN(CC)CC(=O)OCC(=O)[C@@]1(O)CC[C@H]2[C@@H]3CCC4=CC(=O)CC[C@]4(C)[C@H]3[C@@H](O)C[C@@]21C
active: [1] 11.7 µM
inactive: [3] | [8] | [5] | [6] | [7]

Cc1cc(OCCOCC[N+](C)(C)Cc2ccccc2)ccc1C(C)(C)CC(C)(C)C
active: [1] 2.93 µM | [2] 9.27 µM | [3] 20.8 µM | [8] 23.3 µM | [9] 10.4 µM | [4] 13.1 µM | [5] 7.37 µM | [6] 14.7 µM | [7] 20.9 µM

CCCCC(=O)OCC(=O)[C@H]1[C@H](C)C[C@H]2[C@@H]3C[C@H](F)C4=CC(=O)C=C[C@]4(C)[C@@]3(F)[C@@H](O)C[C@@]21C
active: [1] 16.5 µM | [2] 18.5 µM | [4] 14.7 µM | [6] 20.8 µM
inactive: [7]

CC(=O)OCC(=O)[C@@]1(O)CCC2C3CCC4=CC(=O)CC[C@]4(C)C3[C@@H](O)C[C@@]21C (stereo partly drawn)
inactive: [2] | [3] | [6] | [7]
active: [1] 26.1 µM

C[C@]12CCC(=O)C=C1CC[C@@H]1[C@@H]2[C@@H](O)C[C@@]2(C)[C@H]1CC[C@]2(O)C(=O)COC(=O)CCC(=O)O
not listed: [1] | [10]
inactive: all other assays above

CC[C@@]1(O)C(=O)OCc2c1cc1n(c2=O)Cc2c-1nc1ccccc1c2/C=N/OC(C)(C)C
active: [1] 0.0052 µM | [2] 0.0185 µM | [4] 0.522 µM | [5] 0.0165 µM | [6] 0.0369 µM | [7] 1.87 µM

CCC1=C[C@@H]2CN(C1)Cc1c([nH]c3ccccc13)[C@@](C(=O)OC)(c1cc3c(cc1OC)N(C)[C@H]1[C@@](O)(C(=O)OC)[C@H](OC(C)=O)[C@]4(CC)C=CCN5CC[C@]31[C@@H]54)C2
inactive: [3]
active: [1] 0.0165 µM | [2] 0.0233 µM | [8] 0.185 µM | [9] 0.0293 µM | [5] 0.0185 µM

O=[N+]([O-])c1ccc(O)c2ncccc12
inactive: [8]
active: [1] 5.85 µM | [7] 9.35 µM

Nc1ccc2cc3ccc(N)cc3nc2c1
active: [1] 9.27 µM | [2] 23.3 µM | [8] 9.27 µM | [9] 5.22 µM | [4] 7.37 µM | [6] 20.8 µM | [7] 5.26 µM

CO[C@@H]1[C@@H](OC)[C@H](C)[C@@](O)(CC(=O)O)O[C@H]1[C@H](C)[C@H]1O[C@@]2(CC[C@@](C)([C@H]3CC[C@@](C)([C@@H]4O[C@@H]([C@H]5O[C@](C)(O)[C@H](C)C[C@@H]5C)C[C@@H]4OC4C[C@H](OC)[C@@H](OC)[C@H](C)O4)O3)O2)C[C@H](O)[C@H]1C (stereo partly drawn)
active: [1] 2.08 µM | [2] 0.522 µM | [3] 8.27 µM | [8] 0.329 µM | [4] 7.37 µM | [5] 1.17 µM | [6] 0.657 µM | [7] 1.48 µM

Cc1nc(N)nc(N)c1-c1ccc(Cl)c(Cl)c1
inactive: [2] | [3] | [4] | [7]
active: [1] 0.147 µM | [9] 2.61 µM | [6] 1.31 µM

CC(=O)[C@@]1(O)CC[C@H]2[C@@H]3C[C@H](C)C4=CC(=O)CC[C@]4(C)[C@H]3CC[C@@]21C
active: [1] 10.4 µM | [9] 0.827 µM | [4] 0.414 µM
not listed: [2] | [10]
inactive: all other assays above

COc1c(C)c2c(c(O)c1C/C=C(\C)CCC(=O)OCCN1CCOCC1)C(=O)OC2
inactive: [2] | [3] | [5]
active: [1] 1.47 µM | [8] 0.185 µM

N=C(N)c1ccc(OCCCOc2ccc(C(=N)N)cc2)cc1
active: [1] 23.3 µM | [8] 0.465 µM
not listed: [2] | [10]
inactive: all other assays above

Cc1ccc(C(=O)Oc2ccc(C(O)CNC(C)(C)C)cc2OC(=O)c2ccc(C)cc2)cc1 (stereo not drawn)
inactive: [2] | [3] | [9] | [4] | [5]
active: [1] 5.22 µM

O=c1[nH]sc2cc(Cl)ccc12
active: [1] 20.8 µM | [2] 20.8 µM | [4] 6.57 µM
inactive: [3] | [7]

CC(C)(C)CC(=O)OCC(=O)[C@@]1(O)CC[C@H]2[C@@H]3CCC4=CC(=O)C=C[C@]4(C)[C@H]3[C@@H](O)C[C@@]21C
not listed: [4] | [10]
inactive: all other assays above

Nc1c2ccccc2nc2ccccc12
active: [1] 2.93 µM | [8] 14.7 µM | [9] 3.29 µM | [4] 7.37 µM | [6] 3.69 µM | [7] 8.33 µM

CCCC(=O)O[C@]1(C(=O)COC(=O)CC)CC[C@H]2[C@@H]3CCC4=CC(=O)CC[C@]4(C)[C@H]3[C@@H](O)C[C@@]21C
active: [1] 8.27 µM
inactive: [2] | [3] | [5] | [6] | [7]

CC(=O)O[C@@H]1C(=O)O[C@@H]2[C@H]1OC(=O)[C@@H]2OC(C)=O
inactive: [2] | [3] | [5] | [6] | [7]
active: [9] 1.17 µM | [4] 5.85 µM

C[N+](C)(C)CCO
inactive: [10]

Nc1ncnc2n[nH]c(Nc3ccc(F)cc3)c12
inactive: [10]

COc1ccccc1N1CCN(CCN2C(=O)CC3(CCCC3)CC2=O)CC1
active: [10] 56.2 µM

CC(C)=CCC/C(C)=C/CC/C(C)=C/C(=O)OCC(=O)[C@@]1(O)CC[C@H]2[C@@H]3CCC4=CC(=O)C=C[C@]4(C)[C@H]3[C@@H](O)C[C@@]21C
inactive: [7]
active: [8] 20.8 µM | [5] 18.5 µM

Clc1ccc2c(c1)N=C(N1CCNCC1)c1ccccc1N2
inactive: [10]

CCCC(=O)O[C@]1(C(=O)CCl)[C@@H](C)C[C@H]2[C@@H]3CCC4=CC(=O)C=C[C@]4(C)[C@@]3(F)C(=O)C[C@@]21C
inactive: [9] | [4] | [5] | [6] | [7]

O=C1NC(c2cccc([N+](=O)[O-])c2)=CCN1c1ccccc1O
active: [10] 50.1 µM

CCCCC(CC)CNC(=O)CC(C)OC(=O)CCC(=O)O (stereo not drawn)
not listed: [1] | [5] | [10]
inactive: all other assays above

N[C@@H](Cn1ccc(=O)c(O)c1)C(=O)O
inactive: [10]

CC(=O)OCC(=O)[C@@]1(O)[C@H](OC(C)=O)C[C@H]2[C@@H]3CCC4=CC(=O)C=C[C@]4(C)[C@@]3(F)[C@@H](O)C[C@@]21C
not listed: [1] | [4] | [10]
inactive: all other assays above

CCN(CC)CCNC(=O)c1ccc(NS(C)(=O)=O)cc1
inactive: [10]

COC(=O)C1=CO[C@@H](O)[C@@H]2C(CO)=CC[C@H]12
inactive: [10]

NC(N)=NCCCCN=C(N)N
inactive: [10]

Cn1cnc2c(NCc3ccccc3)nc(NCCO)nc21
inactive: [10]

C[C@H]1C[C@@H]2[C@H]([C@@H](O)C[C@@]3(C)[C@H]2CC[C@]3(O)C(=O)CO)[C@@]2(C)C=CC(=O)C=C12
inactive: [3] | [8] | [6] | [7]

CCOC(=O)O[C@]1(C(=O)OCCl)CC[C@H]2[C@@H]3CCC4=CC(=O)C=C[C@]4(C)[C@H]3[C@@H](O)C[C@@]21C
not listed: [1] | [5] | [10]
inactive: all other assays above

C[C@H]1C[C@H]2[C@@H]3CCC4=CC(=O)C=C[C@]4(C)[C@H]3C(=O)C[C@]2(C)[C@@]1(O)C(=O)CO
inactive: [7]
active: [2] 4.65 µM | [9] 2.93 µM | [5] 3.69 µM

CC(C)N(CCC(=O)c1ccc2ccccc2c1)Cc1ccccc1
inactive: [10]

Cc1nn(-c2ccccc2)c(C)c1/C=N/N1CCN(Cc2ccccc2)CC1
active: [10] 15.8 µM

CN(C)CCN(Cc1ccsc1)c1ccccn1
inactive: [2] | [3] | [9] | [4] | [5] | [7]

Brc1ccc([C@H]2CN3CCSC3=N2)cc1
active: [10] 79.4 µM

O=C1NC(=O)/C(=C/c2ccc3c(c2)OC(F)(F)O3)S1
inactive: [10]
